# Screening results: PubChem, National Center for Advancing Translational Sciences (NCATS)
# BAZ2B block – BAZ2B (human) inhibition. AlphaScreen BAZ2B-H3K14Ac peptide displacement. Potency, µM (titrated, usually from 114 µM), hits mostly inhibitors. hit rate 4.4% among 360,000. AID 504333; further: nearly all actives have a fitted effect of over 60% in size
#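 AlphaScreen displacement: compounds (up to 110uM) incubated 30 min at room temperature with a preformed 50 nM BAZ2B/50 nM biotinylated H3K14Ac peptide complex in PBS pH 7.4 with Tween-20. Donor and acceptor beads at 10 ug/mL final added, 20 min light-protected before reading.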
# PI5P4K alpha inh – inhibitors of human PI5P4K alpha; PI5P4Kalpha enzyme, ADP-Glo luminescence, 60 min; hits give low values; max response, %; hit rate 1.2% among 330,000; AID 652105; active means max response of -50% or lower; inconclusive means between -30% and -50%; inactive means -30% or higher; further: value at the top dose of about 77 µM
#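 ADP-Glo luminescence end-point after a 60 min room-temperature kinase reaction. PI5P4Kalpha and substrate in HEPES pH 7.4 buffer with EGTA, 0.1% CHAPS and 5% DMSO; ATP at 5 microM final.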
# L3MBTL1 inh – inhibitors of human L3MBTL1; AlphaScreen L3MBTL1–H3K9me1 peptide binding; Potency, µM (series often up to 57.1 µM), usual class: inhibitors; hit rate 0.66% among 230,000; AID 485360; further: nearly all actives have a fitted effect of over 60% in size
#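 Displacement of a biotinylated histone H3(1-15) peptide monomethylated at Lys9 (75 nM) from L3MBTL1 (50 nM) was measured by AlphaScreen after a 30 min room-temperature compound incubation; cefsulodin titration served as intraplate control.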
# HP1b binding inh – HP1-beta chromodomain-methylated histone interaction inhibition. P83916. AlphaScreen HP1-beta / biotin-H3K9me3 peptide binding. Potency, µM (doses to about 114 µM), usual class: inhibitors. hit rate 0.56% among 390,000. AID 540317; further: nearly all actives have a fitted effect of over 70% in size
#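 HP1-beta protein (50 nM final) preincubated 30 min at room temperature with biotinylated H3(1-18)K9me3 peptide (50 nM) in PBS pH 7.4, 0.01% Tween-20, then compound added for 30 min. AlphaScreen streptavidin donor/nickel chelate acceptor beads (10 ug/mL final), 30 min dark, luminescence read.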
# G9a inh – blocks human histone lysine methyltransferase G9a; Q96KQ7; G9a H3K9 monomethylation, AlphaScreen, 2 h; hit rate 8.8% among 350,000; Potency, µM (top dose mostly 102 µM), usual class: inhibitors; further: nearly all actives have a fitted effect of over 75% in size
#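 G9a (20 nM) was preincubated 15 min with compound, then reacted 2 h at room temperature with 500 nM biotin-H3K9 peptide and 20 µM SAM. Monomethyl-H3K9 detected by AlphaScreen using anti-H3K9me1 antibody.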
# JMJD2A Tudor – blocks the human JMJD2A Tudor domain; Potency, µM (series often up to 114 µM), usual class: inhibitors; hit rate 4.4% among 390,000; AlphaScreen JMJD2A-Tudor / H3K4me3 peptide binding; O75164; further: nearly all actives have a fitted effect of over 50% in size
# Hits are given with their value; – = inactive; ? = inconclusive; · = not tested or not shown; [ ] = remark or other dose. A selection: hits, their analogues and other compounds. The true share with any hit is near 11%. Unless noted, the call rests on the fitted dose curve; in most records, active means well fitted inhibition curve with a large enough effect; inconclusive means small, poorly fitted or top-dose-only effect; inactive means no such curve, though single readings can be large or run the other way.
SMILES,BAZ2B block,PI5P4K alpha inh,L3MBTL1 inh,HP1b binding inh,G9a inh,JMJD2A Tudor
Cc1c(O)ccc(/C(Cc2ccc3ccccc3n2)=N\N)c1O,?,–,?,–,8.91µM,?
CCOc1ccc(-c2cc(N)n(S(=O)(=O)c3cccc4nsnc34)n2)cc1,?,–,·,–,22µM,?
COc1cccc(C2Nc3ccccc3C(=O)N2O)c1O (stereo unspecified),?,–,–,–,–,–
COc1cc(OC)c(NS(=O)(=O)c2ccc3c(c2)NC(=O)CCS3)cc1Cl,–,·,·,–,–,–
O=[N+]([O-])c1cccc(-c2nc3ccc([N+](=O)[O-])cc3[nH]2)c1,–,?,?,–,79µM,20µM
COc1ccc(C(=O)O)cc1S(=O)(=O)N(C)CCc1ccccn1,–,–,–,–,–,–
COc1cccc(CNC(=O)C(CC(C)C)NS(=O)(=O)c2ccc3c(c2)oc(=O)n3C)c1 (stereo unspecified),–,·,·,–,–,–
C[n+]1cnn2c1SCC1(COC1)C2,–,·,–,–,35.5µM,25.1µM
COc1cc(OC)c(C2=NOC(C(=O)Nc3cc(C)nn3-c3ccccc3)C2)cc1Cl (stereo unspecified),–,·,·,–,–[12.7 µM],–
O=C(CCCSc1nc2ccccc2[nH]1)NC1CCCCC1,–,–,·,–,–,–
O=C1NC(=O)/C(=C/c2ccc(-c3ccc(F)cc3O)o2)S1,·,·,·,·,21µM,·
COc1ccc(C(=O)N2CCC3(CCN(Cc4ccccc4OC)CC3)CC2)cc1,·,·,·,·,–[12.7 µM],·
COC(=O)c1cc(N2CCN(C)CC2)nc2ccccc12,?,–,–,–,11.2µM,–
Cc1ccc(NC(=S)NC(=O)/C=C/c2ccco2)c(O)c1,?,-54,–,–,?,?
CC1C/C(=C/c2ccco2)C(=O)/C(=C/c2ccco2)C1 (stereo unspecified),35µM,·,3.2µM,·,13µM,·
COCCCNC(=S)NNC(=S)Nc1ccccc1,–,–,–,–,·,1.6µM
COc1cc(NC(=O)CN2C(=O)C(c3ccc(C)cc3)=NC23CCCCC3)cc(OC)c1,–,·,·,–,–,–
COc1ccc(CNc2ccc(N3CCOCC3)cc2)cc1,–,–,–,–,·,?
COc1ccc(Cl)cc1C(=O)NNC(=O)C1COc2ccccc2O1 (stereo unspecified),–,-60,·,–,–,22µM
COc1ccc(OC)c2sc(N3CCN(C(=O)c4ccc([N+](=O)[O-])s4)CC3)nc12,?,–,–,–,35µM,?
CC1CCN(CCCn2c(=S)[nH]c3c(sc4ccc([N+](=O)[O-])cc43)c2=O)CC1,–,–,–,–,40µM,–
CCOc1ccc(CCNC(=O)C2CCCN(c3nnc(C)c4c(C)n(-c5ccccc5)nc34)C2)cc1 (stereo unspecified),–,·,·,–,–,–
Cn1cccc1Cc1nnc(SCC(=O)NCc2ccco2)n1CCc1ccccc1,?,·,–,–,?,?
Cc1cccc(OCC(=O)N(Cc2sccc2C)C2CCS(=O)(=O)C2)c1 (stereo unspecified),–,·,·,–,–,–
CCCCCCCn1ccc(=N)cc1,–,–,·,–,6.3µM,–
SMILES,BAZ2B block,PI5P4K alpha inh,L3MBTL1 inh,HP1b binding inh,G9a inh,JMJD2A Tudor
CC(C)NC(=O)COc1ccc(OCc2ccccc2)cc1,–,–,–,–,–,–
COc1ccc(S(=O)(=O)N2CCCCCC2)cc1NC(=O)CN1C(=O)NC(C)(c2ccccc2)C1=O (stereo unspecified),–,–,–,–,15.8µM,–
Cc1ccc(N2CCN(C(=O)c3noc4c3COc3ccc(C)cc3-4)CC2)c(C)c1,–,·,·,–,–,–
CCc1nn(CC(=O)NCCc2ccc(OC)cc2OC)c(=O)c2cc3sccc3n12,–,·,·,–,–,–
COC(=O)c1cc2oc3ccccc3c2n1Cc1nc(-c2ccccc2Cl)oc1C,–,·,·,–,–,–
O=S(=O)(c1ccccc1)n1nc(-c2ccco2)nc1NCc1ccccc1,–,·,·,–,–,–
CCOc1ccccc1NC(=O)Cn1c(=O)n(C(C)C)c(=O)c2oc3ccccc3c21,–,·,·,–,–,–
CCCCC(CC)CN1C(=O)/C(=C/c2ccncc2)SC1=S (stereo unspecified),?,–,–,?,·,28µM
O=C(CNc1ccccc1)NNC1=NCCC1,?,–,–,–,10µM,–
COc1ccc(CNc2nc3c(-c4ccc(C)cc4)nnn3c3ccccc23)cc1,–,·,·,–,–,–
N#CCNC1CC(=O)N(c2ccc(F)cc2)C1=O (stereo unspecified),–,–,–,–,7.94µM,–
CC1(C)CC(=O)c2sc(NC(=O)CCS(=O)(=O)c3ccccc3)nc2C1,–,–,–,–,–,–
Cc1nc(C)c(CC(=O)N2CCc3c([nH]c4ccccc34)C2c2ccccn2)s1 (stereo unspecified),?,–,–,–,·,–
Cc1ccc(S(=O)(=O)N2CCOCC2)cc1C(=O)Nc1ccccc1C(=O)O,–,·,·,–,–,–
CCN(CC)c1ccc(NC(=O)C2CCN(S(=O)(=O)c3cnc[nH]3)CC2)c(C)c1,·,·,·,–,11µM,?
O=C(c1cccc(F)c1)N1CCC[C@@]2(CCN(Cc3nccs3)C2)C1,·,·,·,·,–[12.7 µM],·
CCN1CCN(CC(O)COC(C)C)CC1 (stereo unspecified),–,·,–,–,50.1µM,–
Cc1cc(C)n2nc(CC(=O)NCc3ccc(F)cc3)nc2n1,–,–,–,–,?,70.8µM
Cc1ccc(S(=O)(=O)Nc2cccc(-c3ccc(N4CCC(C)CC4)nn3)c2)s1,–,·,·,–,–,–
COc1cc(/C=N/N2CCN(c3ccccc3)CC2)cc(OC)c1OC(C)=O,44.7µM,–,–[2.29 µM],?,–[0.501 µM],56.2µM
O=C(NC(=S)Nc1ccccc1N1CCCC1)c1ccco1,39.8µM,–,–,?,·,?
O=C(C[n+]1cccc2ccccc21)c1ccc([N+](=O)[O-])cc1,–,-65,–,–,?,28µM
CCC(C)c1ccc(OCCn2ccnc2)cc1 (stereo unspecified),50µM,–,–,–,?,20µM
COc1ccc2c(c1)c(=O)c(S(=O)(=O)c1ccccc1)cn2CC(=O)Nc1ccc(C)c(Cl)c1,–,·,·,–,–,–
Cc1ccc(Cl)cc1NC(=O)C1CC(=O)Nc2ncnn21 (stereo unspecified),–,–,·,–,50.1µM,–[11.4 µM]
Cc1ccc2[nH]c(=O)c(CN(Cc3cccs3)Cc3nnnn3Cc3ccco3)cc2c1,·,·,·,–,·,?
C[N+]1(C)C2CCC1CC(OC(=O)C(O)c1ccccc1)C2 (stereo unspecified),·,·,·,·,–[2.33 µM],·
CC(=O)c1ccc(-c2cc(C3C4C=CCC(C)C4C(=O)N3Cc3ccccc3)ccc2F)cc1 (stereo unspecified),·,·,·,–,·,–
